Compounds with a hit are over-represented: about 12% of the library has one in this group of screens.
G9a inh – qHTS Assay for Inhibitors of Histone Lysine Methyltransferase G9a | G9a H3K9 monomethylation, AlphaScreen, 2 h | Potency, µM (titrated, usually from 102 µM), usual class: inhibitors | 350,000 compounds, 8.8% hits | Histone-lysine N-methyltransferase EHMT2 (Homo sapiens), Q96KQ7 | AID 504332, 2011; further: nearly all actives have a fitted effect of over 75% in size
Target sequence (Q96KQ7 913-1193 limits assumed): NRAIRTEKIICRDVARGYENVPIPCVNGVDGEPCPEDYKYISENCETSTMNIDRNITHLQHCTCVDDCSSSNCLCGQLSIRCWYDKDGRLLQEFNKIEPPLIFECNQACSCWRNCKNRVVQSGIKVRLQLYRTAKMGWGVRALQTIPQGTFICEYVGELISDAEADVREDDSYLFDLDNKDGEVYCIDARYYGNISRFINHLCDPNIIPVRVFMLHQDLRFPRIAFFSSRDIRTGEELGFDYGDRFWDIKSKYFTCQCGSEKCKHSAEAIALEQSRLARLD
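Quantitative HTS format: methyltransferase activity on a biotin-tagged H3K9 peptide is measured by AlphaScreen, using a rabbit anti-monomethyl-H3K9 antibody with streptavidin donor and anti-IgG acceptor beads. Final levels are 20 nM enzyme, 500 nM peptide, 20 uM SAM; 2 h RT.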
HP1b binding inh – HTS for Inhibitors of HP1-beta Chromodomain Interactions with Methylated Histone Tails. Chromobox protein homolog 1 (Homo sapiens), P83916. AlphaScreen HP1-beta / biotin-H3K9me3 peptide binding. Potency, µM (series often up to 114 µM), hits mostly inhibitors. 390,000 compounds, 0.56% hits; further: nearly all actives have a fitted effect of over 70% in size
Target sequence (P83916 whole entry, looked up): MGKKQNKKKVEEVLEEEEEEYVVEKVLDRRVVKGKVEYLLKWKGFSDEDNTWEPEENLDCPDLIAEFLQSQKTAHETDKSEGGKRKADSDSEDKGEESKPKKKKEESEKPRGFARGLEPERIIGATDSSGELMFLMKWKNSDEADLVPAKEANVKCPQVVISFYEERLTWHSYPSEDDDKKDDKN
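AlphaScreen: HP1-beta (50 nM) preformed 30 min with biotin-H3(1-18)K9me3 peptide (50 nM) in PBS pH 7.4, 0.01% Tween-20. Compound added for 30 min at RT, then streptavidin donor/nickel chelate acceptor beads (10 ug/mL) for 30 min.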
PI5P4K alpha inh – qHTS for Inhibitors of phosphatidylinositol 5-phosphate 4-kinase (PI5P4K) | Phosphatidylinositol 5-phosphate 4-kinase type-2 alpha (Homo sapiens), P48426 | max response, % | 330,000 compounds, 1.2% hits | AID 652105, 2013 | PI5P4Kalpha enzyme, ADP-Glo luminescence, 60 min; stronger effect = lower value; active means max response of -50% or lower; inconclusive means between -30% and -50%; inactive means -30% or higher; further: value at the top dose of about 77 µM
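Enzyme plus substrate dispensed, test compounds pinned in, then ATP (5 microM final) added. After 60 min at RT, ADP-Glo reagent 1 for 45 min and reagent 2 for 30 min preceded luminescence imaging.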
BAZ2B block – qHTS Assay for Inhibitors of BAZ2B | Bromodomain adjacent to zinc finger domain protein 2B (Homo sapiens), Q9UIF8 | AlphaScreen BAZ2B-H3K14Ac peptide displacement | Potency, µM (highest dose often 114 µM), usual class: inhibitors | 360,000 compounds, 4.4% hits; further: nearly all actives have a fitted effect of over 60% in size
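In this displacement format the biotinylated H3(5-23) peptide acetylated at Lys14 serves as ligand at 50 nM, with BAZ2B at 50 nM in PBS pH 7.4 containing 0.01% Tween-20. Donor and acceptor beads are 10 ug/mL final.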
JMJD2A Tudor inh – qHTS Assay for Inhibitors of JMJD2A-Tudor Domain | Lysine-specific demethylase 4A (Homo sapiens), O75164 | 390,000 compounds, 4.4% hits | Potency, µM (series often up to 114 µM), hits mostly inhibitors | AlphaScreen JMJD2A-Tudor / H3K4me3 peptide binding; further: nearly all actives have a fitted effect of over 50% in size
PLK1 PBD inh – qHTS for Inhibitors of PLK1-PDB (polo-like kinase 1 - polo-box domain): Primary Screen; Plk1 PBD binding of FITC phosphopeptide, fluorescence polarization; Potency, µM, hits mostly inhibitors; 360,000 compounds, 2.8% hits; AID 720504, 2013; further: series mostly up to about 57 µM; nearly all actives have a fitted effect of over 65% in size
Large screens that a line does not name were inactive; ! = not active in a repeat. Unless noted, the call rests on the fitted dose curve; in most records, active means well fitted curve in the direction sought with a large enough effect; inconclusive means small, poorly fitted or top-dose-only effect, or another doubt; inactive means no such curve, though single readings can be large; an effect the other way counts as inactive or inconclusive.

CCOC(=O)CSc1nnc(CSc2nc3sc4c(c3c(=O)[nH]2)CCC4)n1-c1ccccc1	none
Cc1ccccc1CNC(=O)c1cnc2sc(N3CCOCC3)nn2c1=O	none (no result: PI5P4K alpha inh, PLK1 PBD inh)
N#Cc1cccc(-c2cncnc2NCc2cccs2)c1	none (no result: HP1b binding inh, PI5P4K alpha inh, BAZ2B block, JMJD2A Tudor inh, PLK1 PBD inh)
COC1=CC(=Cc2c(N)n3nc(CC(=O)N4CCOCC4)sc3nc2=O)C=C(OC)C1=O	G9a inh inconclusive, PI5P4K alpha inh -63.8, BAZ2B block 44.7µM, JMJD2A Tudor inh inconclusive
COc1ccccc1CNc1nc(C)c(C(=O)N(C)C)s1	G9a inh 14.1µM, HP1b binding inh inconclusive, PLK1 PBD inh 23.8µM
O=c1cc(/N=C/c2coc3cc(Br)ccc3c2=O)[nH]c(=S)[nH]1	PI5P4K alpha inh -83.1, BAZ2B block inconclusive
CCC(COC)Oc1cc(NCc2ccccc2)c2ncn(C(C)C)c2c1 (stereo not drawn)	BAZ2B block 50µM, JMJD2A Tudor inh 50µM, PLK1 PBD inh inconclusive
CC[n+]1ccccc1/C=C/c1ccc(N(C)C)cc1	G9a inh 28µM, BAZ2B block inconclusive, JMJD2A Tudor inh inconclusive
CC(=O)Nc1ccc(S(=O)(=O)NNC(=O)c2sc(=S)n(C)c2C)cc1	JMJD2A Tudor inh 0.71µM
Cc1ccc(C2=NS(=O)(=O)N(C)C(C(=O)NC(C)c3ccccc3)=C2)cc1 (stereo not drawn)	none
CC[C@@H]1C=C(C(=O)O)[C@H](c2ccc(C)cc2)N1S(=O)(=O)c1ccc(C)cc1	none (no result: G9a inh, BAZ2B block)
S=C1NCCc2ccc(Cl)cc2C1c1ccccc1 (stereo not drawn)	HP1b binding inh inconclusive, BAZ2B block 39.8µM, JMJD2A Tudor inh inconclusive
N#Cc1ccccc1OCC(=O)NC1CCCCC1	none (no result: G9a inh, BAZ2B block)
COc1ccc(/C=C/CN2CCC(n3nccc3NC(=O)C3CCCC3)CC2)cc1	none (no result: G9a inh)
COc1ccc(C2c3c(n(C)c4ccccc34)C(=O)N2CC(=O)Nc2cccc(F)c2)cc1 (stereo not drawn)	BAZ2B block inconclusive (no result: PI5P4K alpha inh, PLK1 PBD inh)
COc1ccc(NC(=O)CSc2n[nH]c(N)n2)cc1OC	none
CCN(C(=O)COc1cccc2cccnc12)C1CCS(=O)(=O)C1 (stereo not drawn)	G9a inh inconclusive, BAZ2B block 50.1µM
CCOc1ccc(CC(=O)NNC(=O)/C=C/C(=O)O)cc1	G9a inh 32µM
COc1ccc(Cl)cc1NC(=O)CSc1nnc(CNC(=O)c2ccco2)o1	none
O=C1NC(=O)/C(=C\c2ccccc2Oc2ccc(F)c(F)c2)S1	PLK1 PBD inh 27µM
O=C(Nc1ccc(F)cc1F)c1cccnc1	JMJD2A Tudor inh inconclusive, PLK1 PBD inh 26.7µM
COc1ccc(CNc2oc(COc3ccc(Cl)cc3)nc2C#N)cc1	G9a inh inconclusive, HP1b binding inh inconclusive, BAZ2B block inconclusive, JMJD2A Tudor inh inconclusive
Cc1ccc(C(=O)N2c3ccccc3N=C(c3ccccc3)C2C(=O)NC(C)C)cc1 (stereo not drawn)	none (no result: G9a inh, HP1b binding inh, BAZ2B block, JMJD2A Tudor inh)
COc1ccccc1NC(=O)CSc1nnc(Cc2ccccc2)o1	G9a inh 14µM (no result: PI5P4K alpha inh)
Cc1ccc(S(=O)(=O)N2CCc3cc(C(=O)N(C)Cc4ccccc4)ccc32)cc1	none (no result: PI5P4K alpha inh, PLK1 PBD inh)
Cn1c(O)c(/C=N/NC(=O)c2cc3ccccc3cc2O)c2ccccc21	none
Cc1ccc(N=C2C(=S)N(c3ccc(C)cc3)C(=N)N2/N=C/c2ccc(Cl)cc2)cc1	G9a inh inconclusive, HP1b binding inh 3.5µM, BAZ2B block inconclusive, JMJD2A Tudor inh inconclusive, PLK1 PBD inh inconclusive
